The record followed here is PubChem BioAssay (NCI).

Each structure is given as a SMILES string. The panel holds about 83,000 compounds, 20% with a hit somewhere; the sample as a whole holds those more often.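 A percent growth of 40 corresponds to 60% growth inhibition; 0 means no net growth; -100 means all cells died. Active threshold: below 10.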 Activity calls are given as the source filed them.

The assay deals with UO-31 renal. Briefly: NCI-60 one-dose screen, 48 h (100 = growth as untreated, 0 = no growth, -100 = all killed). The note with it: 10 µM unless noted. As to the method: Growth inhibition of the UO-31 human tumor cell line is measured as a screen for anti-cancer activity. Cells are grown in 96 well plates and exposed to the test compound for 48 hours. Compounds are tested at a single concentration, which is 10^-5 M for most compounds. The reported endpoint is percent growth (GI% or GIPRCNT), where numbers from 0 - 100% represent growth inhibition, and numbers from -100% - 0 represent cell death. For example, a value of 40 represents 60% growth inhibition. A value of 0 means no net growth occurred over the course of the experiment. A value of -40 indicates 40% of cells at the beginning of the experiment died by the end of the experiment. A value of -100 means all cells are dead at the end of the experiment.
NCI-60 Human Tumor Cell Lines Screen was performed using the standard one-dose NCI protocol, which is described in more detail at https://dtp.cancer.gov/discovery_development/nci-60/default.htm.
Compounds with GIPRCNT values below 10 were considered active. Activity score was based on GIPRCNT using the following formula: […]
Score is 0 for GIPRCNT values of 100 or above, 50 for GIPRCNT values of 0, and 100 for GIPRCNT values of -100.
Take `CCOC(=O)c1sc(NCC(=O)Nc2cccc([N+](=O)[O-])c2)c(C(=O)OCC)c1C`: the growth was -64.6% (active).

As for `O=C1/C(=C/C2=Cc3ccccc3OC2)SC(=S)N1c1ccc(F)cc1`, the growth was 86.3% (inactive). With `Cc1ccc(/C=C/c2nn3c(-c4ccco4)nnc3s2)cc1C` the figure was 80.8% (inactive); with `CCN1C(=S)N(CC)C2C1N=C(SC)N2/N=C/C=C/c1ccccc1[N+](=O)[O-]` (stereo not given), 94.8% (inactive). In the case of `Cc1ccc(CNS(=O)(=O)/N=C2\NC(=O)NC2=C(Cl)Cl)cc1` it was 84.7% (inactive); in that of `Cc1cc2nc3c4cc(Cl)ccc4n(CC(=O)NCCN(C)C)c3nc2cc1C`, -83.6% (active); in that of `COc1cc(/C=C/C(=O)c2cc(OC)c(OC)c(OC)c2)ccc1OCc1ccc(F)cc1`, 45.4% (inactive).

In the case of `CCCCN1C(=O)/C(=c2\sc3n(c2=O)C2C(NN=3)N(CC)C(=O)N2CC)c2cc(Cl)ccc21` (stereo not given), the growth is 63% (inactive). Consider `CN1CCN(Cc2ccc(NC(=O)c3cncc(C#Cc4cnc5[nH]ncc5c4)c3)cc2C(F)(F)F)CC1`, for which the growth was 2.97% (active). As for `Cn1c(SCC(=O)Nc2ccc(-c3nc4ccc([N+](=O)[O-])cc4[nH]3)cc2)nc2ccccc2c1=O`, the growth is 84.7% (inactive).

As to `O=[N+]([O-])c1ccc(O)c2ncccc12`, the growth was 31.4% (inactive).

For the compound `N=C1CC(=O)NN1C(=O)CSc1nc2sc3c(c2c(=O)n1-c1ccc(Cl)cc1)CCCC3`, the growth is 70.1% (inactive).

For `C[C@@H]1CN(c2ccc3ncc(C#Cc4cncc(C(=O)Nc5ccc(CN6CCN(C)CC6)c(C(F)(F)F)c5)c4)n3n2)C[C@H](C)O1`, the growth is -87.9% (active).

On to `N#Cc1c(-c2ccc(Cl)cc2)nc(SCc2ccc(F)cc2)nc1N1CCNCC1`, for which the growth was 51.3% (inactive). Turning to `COc1cccc(COc2ccc(/C=C3/C(=O)Nc4cc(Cl)ccc43)cc2)c1`, the growth was 75.4% (inactive). With `CCN(CC)c1ccc(C=O)c(OCc2cn(CC(=O)Nc3ccc(Cl)cc3)nn2)c1` the figure was -58.2% (active). Consider `Cn1cc(-c2cc(N)n3nc(-c4cn(C)c5ccc(Br)cc45)cc3n2)c2cc(Br)ccc21`, for which the growth was 81.8% (inactive).

With `Clc1ccc2c(NCCCn3ccnc3)c3oc4ccc(Cl)cc4c3nc2c1`, the growth is 44% (inactive). With `Oc1c(Cl)cc(Cl)c2ccc(CN3CCCCC3)nc12` the figure was 35.7% (inactive). For `Clc1ccc2c(NCCCn3ccnc3)c3oc4ccccc4c3nc2c1`, the growth is 36.2% (inactive). As for `CS(=O)(=O)c1ccc(-c2nc3ccccn3c2C=Nc2ccc(Cl)cc2)cc1`, the growth is 61.4% (inactive). In the case of `COC(=O)C1CCCN(S(=O)(=O)/N=C2\NC(=O)NC2=C(Cl)Cl)C1` (stereo not given) it was 92.2% (inactive); in that of `O=C(CN1C(=O)/C(=C/c2ccccc2)SC1=S)N1CCOCC1`, 71.4% (inactive). Take `N#Cc1ccc(/C=N/NC(=O)c2[nH]c3ccc(Br)cc3c2-c2ccccc2)s1`: the growth was 36% (inactive). With `O=C(CSc1nccc(=O)[nH]1)Nc1ccc(-c2nc3ccccc3[nH]2)cc1` the figure was 108% (inactive); with `O=C(N/N=C/c1ccc([N+](=O)[O-])o1)c1[nH]c2ccc(Br)cc2c1-c1ccccc1`, 30.9% (inactive); with `CCCC(=O)NC(c1cccc(N(C)C)c1)c1cc(C)c2cccnc2c1O` (stereo not given), 31.9% (inactive). In the case of `O=C1c2c(c3c4cccnc4[nH]c3c3ccc4ccccc4c23)C(=O)N1CCO` it was 56.1% (inactive).

For `O=C1Nc2cc(Cl)ccc2/C1=C\c1ccc(OCc2ccc(Br)cc2F)cc1`, the growth is -68.7% (active). Turning to `Cn1ccnc1C(=O)/C=C/c1ccc(NC(=O)Nc2ccc(F)cc2)cc1`, the growth was 56.6% (inactive). For `O=C(N/N=C/c1ccc(Cl)s1)c1[nH]c2ccc(Br)cc2c1-c1ccccc1`, the growth is 46.2% (inactive).

In the case of `COc1ccc2[nH]cc(-c3cc(N)n4nc(-c5c[nH]c6ccc(OC)cc56)cc4n3)c2c1`, the growth is -22.8% (active).

`CCN1CCN(/C(=N\c2sc(-c3ccccc3)nc2-c2ccccc2)c2ccccc2)CC1`: the growth was 64.5% (inactive). With `COc1ccc(CNS(=O)(=O)/N=C2\NC(=O)NC2=C(Cl)Cl)cc1` the figure was 48.9% (inactive); with `COc1cc(OC)c(S(=O)(=O)NNC(=O)c2ccncc2)cc1C(=O)/C=C/c1ccc(C)cc1`, 77.5% (inactive); with `N#Cc1c(-c2ccc(Cl)cc2)nc2c(-c3ccccc3)c(Nc3ccccc3)nn2c1N`, 34.8% (inactive). Consider `COc1cc(/C=C/C(=O)c2ccc(F)cc2)ccc1Oc1nc(NCCO)nc(N2CCOCC2)n1`, for which the growth is 61.2% (inactive). In the case of `COC(=O)C(C)NS(=O)(=O)/N=C1\NC(=O)NC1=C(Cl)Cl` (stereo not given), the growth was 81.7% (inactive). In the case of `COc1ccc(-n2c(SCC(=O)Nc3ccc(-c4nc5ccccc5[nH]4)cc3)nc3ccccc3c2=O)cc1` it was 73.5% (inactive); in that of `[Cl][Ru].c1ccc(-c2cc(-c3ccccn3)nc(-c3ccccn3)c2)cc1.c1ccc(-c2ccnc3c2ccc2c(-c4ccccc4)ccnc23)cc1`, 63.9% (inactive).
